Compound activity deposited in PubChem BioAssay by National Center for Advancing Translational Sciences (NCATS).
Tau fil binding – binders of human tau filaments. 71,000 tested, 2% active. AID 596. P10636. recombinant tau filaments, thioflavin S fluorescence, 15 h; filaments grown with octadecylsulfate alongside compound. Potency, µM (highest dose often 57.1 µM), for inactives: top-dose activity change, negative = inhibition;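 further: on the % scale 0 is the no-effect control and ±100 the full control effect; actives lower thioflavin S fluorescence by blocking filaments or displacing dye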
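His-tagged recombinant human tau (exons 2, 3, 10; 1 uM final) fibrillized with 30 uM sodium octadecylsulfate, 15 h at 37 C, in pH 7.4 HEPES buffer with 10 uM thioflavine S and 5 mM DTT. Reduced ThS fluorescence (450/510 nm) marks activity.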
CRE-bla Fsk – modulators of forskolin-stimulated CRE signaling in CHO cells. CHO CRE-bla reporter (cAMP response element driving beta-lactamase), forskolin EC10, beta-lactamase ratio. Potency, µM (doses to about 38.2 µM), inactives show at the top dose activity change, negative = inhibition, actives largely listed as activators. 71,000 tested, 2.5% active. AID 662; active means well fitted activation curve with a large enough effect in the signal ratio, with a control signal flat, not every such curve was filed as active; inconclusive means small, poorly fitted or top-dose-only effect, or effect the other way, or a change in a side signal; the % refers to the signal ratio; further: % of control where 0% means no effect
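Titrated compounds plus EC10 NKH 477 on CHO CRE-bla cells, 3 h, 37 °C. CCF4, 2 h RT. Ratio 460/530 nm → AC50.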
ERK AVP inh – blocks ERK signaling stimulated by vasopressin; HEK293-V1b, vasopressin-stimulated pERK AlphaScreen; AID 995; 72,000 tested, 0.99% active; Potency, µM (highest dose often 57.5 µM), inactives show top-dose activity, negative = inhibition, usual class: inhibitors; further: on the % scale 0 is the no-effect control and ±100 the full control effect; nearly all actives have a fitted effect of over 55% in size
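HEK293 cells stably expressing V1b receptor, seeded overnight in 1% FBS, were treated with compounds for 30 min at 37C, then stimulated 5 min with 25 nM vasopressin; phospho-ERK read by AlphaScreen SureFire after lysis.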
TSHR ag – TSH receptor (human) agonism | HEK293-CNG-TSHR cells (CNG channel as cAMP sensor), membrane potential dye, cAMP | Potency, µM (doses to about 57.1 µM), without a hit: top-dose activation, hits mostly activators | 73,000 tested, 0.48% active; active means well fitted activation curve with a large enough effect in the main read-out, with a control signal flat, not every such curve was filed as active; inconclusive means small, poorly fitted or top-dose-only effect, or a change in a side signal; inactive means no such curve, though single readings can be large or run the other way; % of control where 0% means no effect;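 further: the control signal comes from parental cells without the receptor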
Target sequence (P16473 whole entry, looked up): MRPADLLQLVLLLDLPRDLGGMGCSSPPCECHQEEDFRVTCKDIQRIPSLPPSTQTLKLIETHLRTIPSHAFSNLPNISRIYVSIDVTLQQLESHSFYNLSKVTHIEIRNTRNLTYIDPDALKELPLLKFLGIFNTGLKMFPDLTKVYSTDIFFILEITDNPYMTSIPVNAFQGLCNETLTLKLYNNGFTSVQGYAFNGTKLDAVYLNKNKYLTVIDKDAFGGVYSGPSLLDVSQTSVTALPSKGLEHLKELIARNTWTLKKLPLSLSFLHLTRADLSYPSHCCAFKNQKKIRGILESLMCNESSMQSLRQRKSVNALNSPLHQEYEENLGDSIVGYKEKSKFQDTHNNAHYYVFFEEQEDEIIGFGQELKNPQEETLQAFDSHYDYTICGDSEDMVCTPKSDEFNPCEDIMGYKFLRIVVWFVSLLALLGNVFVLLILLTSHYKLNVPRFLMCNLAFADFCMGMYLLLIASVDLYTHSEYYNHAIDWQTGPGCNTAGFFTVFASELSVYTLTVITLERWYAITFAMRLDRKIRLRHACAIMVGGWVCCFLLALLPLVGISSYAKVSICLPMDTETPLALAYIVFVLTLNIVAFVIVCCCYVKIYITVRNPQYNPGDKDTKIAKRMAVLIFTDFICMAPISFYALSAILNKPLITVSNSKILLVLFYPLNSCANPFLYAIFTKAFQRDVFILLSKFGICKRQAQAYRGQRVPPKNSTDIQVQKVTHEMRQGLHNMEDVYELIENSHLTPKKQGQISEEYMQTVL
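HEK 293 cells stably expressing TSHR and a modified CNG channel, with CNG-only parental cells as counterscreen, were preloaded 60 min at room temperature with membrane potential dye containing 100 uM RO 20-1724. Compound exposure was 30 min, and depolarization was read as fluorescence at 590 nm.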
HEK293 cAMP ctrl – counter-screen for TSHR agonists: cAMP increase in parental HEK293; 73,000 tested, 2.5% active; parental HEK293 CNG cAMP sensor, membrane potential fluorescence; Potency, µM (highest dose often 57.1 µM), inactives show top-dose activation, usual class: activators; further: % of control where 0% means no effect; nearly all actives have a fitted effect of over 55% in size
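Parental HEK 293 cells stably expressing a cAMP-gated CNG channel were loaded with membrane potential dye containing 100 uM RO 20-1724 for 60 min. Compound added for 30 min; depolarization read as fluorescence intensity at 590 nm.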
* = called active by the depositor; i = inactive; ? = inconclusive; / = not tested or not shown; [ ] = another dose, or the depositor's remark. Shown are actives, neighbours in structure and some others; about 7.6% of the full set was active somewhere. Unless noted, the call rests on the fitted dose curve; in most records, active means well fitted curve in the direction sought with a large enough effect; inconclusive means small, poorly fitted or top-dose-only effect, or another doubt; inactive means no such curve, though single readings can be large; an effect the other way counts as inactive or inconclusive. Potency means the concentration at half of the fitted maximal effect.

SMILES	Tau fil binding	CRE-bla Fsk	ERK AVP inh	TSHR ag	HEK293 cAMP ctrl
COC(=O)[C@@]1(Cc2ccccc2)C=C[C@@H](C)N1C(=O)c1ccccc1	0.1%	-22.4%	25.7%	?	31.6µM*
Cc1nc2cnc(N(C)C)nc2n(C)c1=O	53.2%	?	15.8µM*	?	?
O=C(c1ccc(Cc2nc3ccccc3[nH]2)cc1)N1CCOCC1	/	/	/	0.3%	29.9%
CN[C@@H]1[C@H](O[C@H]2[C@@H](O[C@@H]3[C@@H](O)[C@@H](O)[C@@H](N=C(N)N)[C@@H](O)[C@@H]3N=C(N)N)O[C@@H](C)[C@]2(O)CO)O[C@H](CO)[C@@H](O)[C@@H]1O	-7.9%[25.6 µM]	3.3%[17.1 µM]	0.4%[25.7 µM]	-27.3%[25.6 µM]	4.5%[25.6 µM]
CS(=O)(=O)Nc1cccc(-c2ccc3ncnc(Nc4ccccc4)c3c2)c1	2.4%	?	-23.8%	?	?
CC(C)CO/N=C1/C[C@@H](O)[C@@H](O)[C@@H]2[C@@H]3C(=O)N(C4CCCCC4)C(=O)[C@H]3CC[C@@H]12	/	/	7.9%[11.5 µM]	-11.2%[11.4 µM]	-8.4%[11.4 µM]
COc1cccc(-n2c(SCC(=O)Nc3cc(C)on3)nc3c([nH]c4ccccc43)c2=O)c1	i	3.98µM*	/	18.7%	7.1%
Cc1cc(-n2c(C)cc(C(=O)CSc3nnnn3-c3ccccc3)c2C)no1	16.9%	?	-21.9%	20µM*	23.6%
O=C(O)c1cc2nc3c(c(C(F)(F)F)n2n1)CCc1ccccc1-3	-4.0%[11.4 µM]	?	-23.0%	6.7%[11.4 µM]	6.5%[11.4 µM]
CCn1nc(NC(=O)c2ccccn2)c2cc3cccc(C)c3nc21	25.7%	?	-6.2%	?	?
O=C(c1ccc(COc2c(F)c(F)c(F)c(F)c2F)o1)N1CCOCC1	2.5%	1.7%	12.1%	/	19.7%
CCOC(=O)c1c(NC(=O)CN2CCCCC2)sc2c1CCCC2O (stereo not given)	13.9%	10µM*	-8.5%	?	?
COc1ccc2[nH]cc(C(=O)CN3CCN(C4CCCCC4)CC3)c2c1	-8.2%	11.8%	8.8%	6.5%	7.6%
Cc1cc2cc(CCNC(=O)CC(C)C)c(=O)[nH]c2cc1C	-3.7%	12.6µM*	/	-4.2%	-1.2%
COc1ccccc1NC(=O)CSc1nccc(=O)[nH]1	1.2%	0.501µM*	-12.6%	/	/
C=CCn1c(N)c(C(=O)OC(C)CC)c2nc3ccccc3nc21 (stereo not given)	-11.8%	12.6µM*	-18.6%	3.7%	26.1%
CCOc1ccc(C(=O)Nc2ccc(N3CCCC3)cc2)cc1	10µM*	-6.8%	-6.0%	-15.5%	-15.7%
CCC1=C2CC[C@H]3C(=O)N(CC)C(=O)[C@H]3[C@H]2[C@@]2(Cc3ccccc3)C(=O)N(CCOC)C(=O)N2C1=O	/	/	13.4%	/	/
Cc1cc(C)c(C)c(S(=O)(=O)NCCC(=O)O)c1C	/	/	/	-4.3%	-6.8%
Cc1noc(C)c1C(=O)N1CCC[C@@]2(CCN(c3cccc(-c4ccccc4)c3)C2)C1	2.8%	?	?	?	?
N#Cc1ccc(CN2CC3(CCN(C(=O)c4csnn4)CC3)C2)cc1	4.5%	1.1%	7.6%	-1.0%	7.7%
CCOc1cc(N2CCOCC2)c(OCC)cc1NC(=O)CCC1CCCC1	-11.0%	3.9%	-22.9%	1.3%	-25.5%
CC(C)[C@@H]1NC(=O)[C@H](CCCCN)NC(=O)[C@H](Cc2c[nH]c3ccccc23)NC(=O)[C@H](Cc2ccc(O)cc2)NC(=O)[C@H](C)N(C)C(=O)[C@H](Cc2ccccc2)NC1=O	-6.9%	-7.7%	-21.8%	3.0%	2.7%
COc1ccc(C(OCCN2CCC[C@@H](C(=O)O)C2)(c2ccc(OC)cc2)c2ccc(OC)cc2)cc1	13.2%	-9.3%	6.1%	13.5%	-3.5%
O=c1c2c(-c3ccco3)csc2nc(SCc2cn3cccnc3n2)n1-c1ccccc1	76.2%	1µM*	?	?	?
SMILES	Tau fil binding	CRE-bla Fsk	ERK AVP inh	TSHR ag	HEK293 cAMP ctrl
O=C(O)c1ccccc1[N+](=O)[O-]	-1.5%	-2.8%	9.3%	-4.0%	13.6%
CC(=O)c1c(C(C)=O)c(C)n(Cc2ccc3c(c2)OCO3)c1C	-11.0%	19.6%	-20.6%	?	12.6µM*
O=C(O)[C@@H]1CCCN[C@H]1C(=O)O	-7.7%	-5.8%	12.8%	4.2%	11.2%
CCOC(=O)c1oc2ccccc2c1NC(=O)c1ccccc1OC	2.7%	2µM*	-2.5%	?	?
CCCn1c(N2CCN(S(=O)(=O)Cc3ccccc3)CC2)nc2ccccc21	4.6%	1.9%	24.0%	?	25.1µM*
CCOc1ccc(C2C(C#N)=C(N)SC(N)=C2C#N)cc1OCC	23.2%	7.94µM*	2.0%	4.1%	25.5%
CC(=O)OCC(=O)[C@@]1(O)[C@H](C)C[C@@H]2[C@H]3CCC4=CC(=O)C=C[C@]4(C)[C@]3(F)[C@@H](O)C[C@@]21C	218.8%[25.6 µM]	-0.1%[17.1 µM]	0.4%[25.7 µM]	-22.1%[25.6 µM]	-2.4%[25.6 µM]
CCOC(=O)c1oc2ccccc2c1NC(=O)COc1cccc(OC)c1	-7.7%	7.6%	3.7%	13.2%	23.7%
c1ccc(Nc2nc(-c3cccs3)cs2)nc1	1.8%	?	8.2%	-12.0%	-19.4%
CCC(C)Sc1nc2c(c(=O)[nH]c(=O)n2C)n1CCc1ccccc1 (stereo not given)	15.7%	7.94µM*	?	?	31.6µM*
Cc1ccc(-c2nc3ccccc3[nH]2)s1	12.6µM*	14.2%	-24.1%	18.1%	15.6%
CCOc1cc(NC(=O)c2ccco2)c(OCC)cc1NC(=O)c1cc(OC)c(OC)c(OC)c1	4.5%	?	-18.6%	?	?
Cn1c(C(=O)NC2CCCCCC2)cc2c(=O)n(C)c3ccccc3c21	i	2.51µM*	18.9%	1.9%	8.1%
COc1ccc(-c2noc(Cc3ccc(Cl)cc3)n2)cc1OC	87.6%	?	94.4%	25.1µM*	28.8%
Cc1cc(NC(=O)COC(=O)c2ccc(S(=O)(=O)N3CCCc4ccccc43)cc2)no1	-2.2%	-5.4%	-27.1%	15.8µM*	16.5%
CCC1CCCCN1Cc1nc2c(c(=O)n(C)c(=O)n2C)n1Cc1ccccc1 (stereo not given)	-24.9%	?	/	11.3%	10.7%
CNC(=O)[C@H](C)[C@H]1C[C@]1(C)[C@H](NC(=O)OCc1ccccc1)c1ccccc1	5.0%	-10.9%	-25.6%	?	6.31µM*
CCC/C=C(\CCC)C(NC(=O)Oc1ccc(F)cc1)c1ccc(C(=O)OC)cc1 (stereo not given)	1.1%	5.9%	3.0%	?	?
COc1ccccc1C(CCN(Cc1cccs1)C(C)=O)c1ccco1 (stereo not given)	-4.3%	0.0%	-20.4%	?	15.8µM*
Cc1c(-c2ccccc2)nc2ccccc2c1C(=O)O	40.0%	?	-32.2%	/	7.1%
